# According to PubChem BioAssay (NCI):
# The panel holds about 83,000 compounds, 20% with a hit somewhere; the sample as a whole holds those more often.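 96-well plates, one dose, 48 hours. Percent growth reported; active if below 10.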 Values without a mark were called inactive. Activity calls are given as the source filed them.
# System: KM12 colon
# Experiment: NCI-60 one-dose screen, 48 h (100 = growth as untreated, 0 = no growth, -100 = all killed)
# Details: 10 µM unless noted
row,Compound,growth
1,N#Cc1c(-c2ccccc2)nc2c(c(-c3ccccc3)nn2-c2ccccc2)c1-c1ccc(N2CCOCC2)cc1,95.7%
2,O=C(CCCCCCCCC(=O)N/N=C\c1cc(Cl)ccc1O)N/N=C\c1cc(Cl)ccc1O,24.2%
3,CC12CCC(/C(=C/NNc3ccc([N+](=O)[O-])cc3[N+](=O)[O-])C1=O)C2(C)C (stereo not given),90.7%
4,Nc1ccc([N+](=O)[O-])cc1N=C/C=C/c1ccccc1,40.3%
5,CC1CN=C(c2cccc(-c3ccc(-c4ccccc4)o3)c2)N1 (stereo not given),-8.35% (active)
6,CCCCc1oc2ccccc2c1C(=O)c1ccc(O)cc1,76.4%
7,Cc1cc2oc(=O)cc(CP(=O)(O)O)c2cc1O,102%
8,CCOC(=O)C1=C(C)N=C2SC=C(c3ccccc3)N2[C@H]1c1cn[nH]c1-c1ccc(Cl)cc1,59.4%
9,CCN1C(=S)N(CC)C2C1NC(=S)N2/N=C/C=C/c1ccccc1OC (stereo not given),15%
10,CC(=O)N/C(=C1/OC(C(O)C(O)C(O)CO)CN1C)[P+](c1ccccc1)(c1ccccc1)c1ccccc1 (stereo not given),103%
11,CCn1cc(C(=O)N/N=C/c2ccc(Br)cc2)c(=O)c2cc(F)c(N3CCNC(C)C3)c(F)c21 (stereo not given),47.9%
12,CCNc1nc(-c2ccc(F)cc2)c(C#N)c(=O)n1C,72.1%
13,C(/C=C/c1ccccc1)=Nc1ccc(CCc2ccc(N=C/C=C/c3ccccc3)cc2)cc1,106%
14,O=C(N/N=C/c1ccc([N+](=O)[O-])cc1)c1ccc2nc(-c3ccc(Cl)cc3)[nH]c2c1,13%
15,Fc1ccc(CNc2c3ccccc3nc3ccccc23)cc1,28.3%
16,O=C(CSc1nnc2sc(Nc3cccc(Cl)c3)nn12)c1ccc(F)cc1,95.8%
17,Cn1c(=O)c2c(nc(NC3=NS(=O)(=O)c4ccccc43)n2Cc2ccccc2)n(C)c1=O,99.9%
18,O=c1nc(Nc2nc3ccccc3s2)[nH]c(=O)c2ccccc12,98.5%
19,c1ccc2cc(Cn3c[n+](Cc4ccc5ccccc5c4)c4ccccc43)ccc2c1,-85.9% (active)
20,Cc1[nH]c(/C=C/C(=O)c2ccc(C(F)(F)F)c(F)c2)c(C)c1C(=O)NCC(C)C,101%
21,O=C(Nc1cccc(NC(=O)C2CCCCC2)c1)c1ccccn1,98.6%
22,CCOC(=O)c1c2c(n3ccccc13)C(=O)c1ncccc1C2=O,24.1%
23,COc1ccc(C(c2cc(OC)c(OC)c(OC)c2)N2CCN(Cc3ccccc3)CC2)cc1 (stereo not given),40.6%
24,CN(C)c1ccc(/C=C2/C=C(c3ccccc3)OC2=O)cc1,63.5%
25,C#CC#CC#CC#CC#CC#CC#CC#CCC1OCC(COC(=O)O[C@@H](C(=O)O[C@H]2C[C@@]3(O)[C@@H](OC(=O)c4ccccc4)[C@@H]4[C@]5(OC(C)=O)CO[C@@H]5C[C@H](O)[C@@]4(C)C(=O)[C@H](OC(C)=O)C(=C2C)C3(C)C)[C@@H](NC(=O)c2ccccc2)c2ccccc2)O1 (stereo not given in full),6.73% (active)
